# A selection: hits, their analogues and other compounds. The true share with any hit is near 2.4%.
# CHO-K1 Ca PAM – nonselective calcium activators in parental CHO-K1 cells, primary screen, counter-screen for M1 PAM project, cell-based, Fluo-8 calcium fluorescence, full deck, 1536-well | activation, % at 3 µM | 0.02% of 360,000 active | ATP EC20; 0% at ATP EC20, 100% at ATP max;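 active means activation above the run cutoff, the mean activation of all test compounds plus 3 SD, cut at about 40% in these data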;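 further: peak over basal fluorescence ratio in a 140 s read after ATP addition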
# CHO-K1 Ca antag – nonselective inhibitor or artifact in parental CHO-K1 cells. ATP-induced calcium, Fluo-8 fluorescence. inhibition, % at 3 µM. 0.6% of 360,000 active. AID 602250;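 active means inhibition above a per-plate cutoff, the plate's mean sample inhibition plus 3 SD, cut at about 24% in these data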;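 further: 0% = DMSO plus EC80 ATP and 100% = DMSO alone without ATP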
# CHRM1 PAM – human M1 muscarinic receptor positive allosteric modulators, primary screen, CHO-K1 cells, Fluo-8 calcium fluorescence, 1536-well | CHO-K1 hM1, ACh EC20; 0% = ACh EC20, 100% = maximal ACh | activation, % at 3 µM | 0.088% of 360,000 active | AID 588819, 2011; in the data active means activation above about 19%, passing the limit was not always enough
# Target sequence (P11229 whole entry, looked up): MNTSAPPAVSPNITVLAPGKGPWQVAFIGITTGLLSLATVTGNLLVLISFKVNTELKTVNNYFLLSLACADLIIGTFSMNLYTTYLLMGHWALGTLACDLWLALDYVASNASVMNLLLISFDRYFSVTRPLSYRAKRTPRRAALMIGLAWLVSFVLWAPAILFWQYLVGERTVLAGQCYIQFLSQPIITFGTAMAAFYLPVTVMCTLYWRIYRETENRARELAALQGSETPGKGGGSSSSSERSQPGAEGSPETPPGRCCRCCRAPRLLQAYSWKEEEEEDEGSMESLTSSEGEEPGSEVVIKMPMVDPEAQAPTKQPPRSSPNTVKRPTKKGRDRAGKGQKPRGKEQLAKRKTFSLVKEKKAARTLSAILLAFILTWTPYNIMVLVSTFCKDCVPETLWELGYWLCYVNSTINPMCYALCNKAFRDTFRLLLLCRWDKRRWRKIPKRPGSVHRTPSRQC
# M1 ag – human M1 muscarinic receptor agonists, primary screen, Fluo-8 calcium fluorescence, CHO-K1 cells, HTS. Muscarinic acetylcholine receptor M1 (Homo sapiens), P11229. CHO-K1 hM1, agonist mode; 0% DMSO, 100% acetylcholine EC100. activation, % at 3 µM. 0.33% of 360,000 active. AID 588814, 2011;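 active means activation above the run's mean compound activation plus 3 SD, cut at about 16% in these data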;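 further: peak over basal fluorescence ratio within a 140 s kinetic read after compound addition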
# CHRM1 antagonist – human M1 muscarinic receptor antagonists, primary screen, CHO-K1 cells, Fluo-8 calcium fluorescence, 1536-well. Muscarinic acetylcholine receptor M1 (Homo sapiens), P11229. 1.3% of 360,000 active. inhibition, % at 3 µM. CHO-K1 hM1, ACh EC80 antagonist;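 active means percent inhibition above its own plate's cutoff, namely the mean of that plate's compound wells plus 3 SD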;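 further: peak over basal fluorescence ratio during 140 s after agonist addition; 0% = ACh EC80 plus DMSO and 100% = DMSO alone without agonist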
# CHO-K1 Ca ag – counter-screen for M1 agonists: effect in parental CHO-K1 cells; Fluo-8 calcium fluorescence; scaled to maximal ATP response, vehicle zero; activation, % at 3 µM; 0.48% of 360,000 active; in the data active means activation above about 15%;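 further: untransfected CHO-K1 host cells lacking M1 receptor as counterscreen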
# Numbers without * were called inactive.
SMILES,CHO-K1 Ca PAM,CHO-K1 Ca antag,CHRM1 PAM,M1 ag,CHRM1 antagonist,CHO-K1 Ca ag
CCOCCCn1cc(C(=O)c2cc(Br)ccc2O)cc(C#N)c1=O,11.2,-4.6,12.5,-4.1,-4.3,3.2
O=C1CC(N2CCN(c3ccc(O)cc3)CC2)C(=O)N1Cc1cccs1 (stereo not drawn),-2.0,2.7,2.5,-4.2,-6.0,0.9
O=C(NC(c1ccc(Cl)cc1)c1cnccn1)C1CCN(Cc2cccc(C(F)(F)F)c2)CC1 (stereo not drawn),-6.5,-9.3,-1.0,-7.0,-5.2,0.3
COc1ccc(-n2c(C)cc(/C=C3\C(=N)N4N=C(CC(=O)N5CCOCC5)SC4=NC3=O)c2C)cc1,-5.4,-4.7,-0.7,-5.4,-4.0,0.9
O=C(NCc1ccccc1)c1noc2c1CCCCC2,11.7,-28.7,18.7,-9.8,-8.4,0.0
O=C(NCCc1ccc(F)cc1)c1cccc2c1C(=O)c1ccc(N3CCC(Cc4ccccc4)CC3)cc1S2(=O)=O,19.2,-7.3,0.0,20.4*,-4.4,1.3
CCc1nn(CC(=O)NCCCN(C)C2CCCCC2)c(=O)c2cc3occc3n12,7.5,-11.5,-5.4,-13.3,5.2,-0.2
NC(=O)c1ccsc1NC(=O)COC(=O)Cc1ccc(F)cc1,-8.0,14.0,-9.4,5.7,10.2,17.1*
COc1cc(NC(=O)C(C)Oc2ccccc2)c(OC)cc1NC(=O)c1ccccc1 (stereo not drawn),-24.2,24.3*,17.0,3.8,-12.2,-0.3
CCOC(=O)Nc1ccc2c(c1)N(C(=O)C(C)N1CCCC1)c1ccccc1CC2 (stereo not drawn),4.2,-6.4,-35.4,-11.9,91.0*,0.1
COc1cccc(-c2ccc3nccn3c2)c1,-14.1,28.4*,-8.9,-8.9,22.9,0.1
NS(=O)(=O)c1ccc(CCNC(=O)c2ccc3c(=O)n4c(nc3c2)CCCCC4)cc1,16.0,-18.5,9.1,-4.4,-14.1,0.7
CCOC(=O)C1=C(COC(=O)/C=C/c2ccccc2Cl)NC(=O)NC1C (stereo not drawn),-2.9,-0.4,-4.3,-0.1,9.2,3.4
O=C(Nc1ccc(Br)c(C(F)(F)F)c1)c1ccccc1,13.6,3.0,-19.2,-8.3,8.2,7.3
O=C(Nc1ccncc1)Nc1ccc(F)c(Cl)c1,-0.3,23.7*,-0.3,4.2,8.2,11.2
c1ccc(-c2nnc(N3CCN(c4ccccc4)CC3)nc2-c2ccccc2)cc1,6.2,2.4,14.3,-2.4,-17.0,-0.1
COc1cc(CCC(=O)Nc2cc(S(=O)(=O)N3CCOCC3)ccc2OC(C)C)cc(OC)c1OC,9.3,-5.5,6.5,-3.1,-10.6,0.4
CCCC(=O)Oc1ccc(C2NC(=O)c3ccccc3O2)cc1 (stereo not drawn),-23.7,13.9,11.1,-2.7,-11.9,-0.9
CC(=O)Nc1ccc(NS(=O)(=O)c2ccc(-c3cnc(C4CC4)o3)cc2)cc1,11.1,3.9,-5.3,-3.4,14.8,1.3
Cc1ccc(N2C(=O)c3cccc4c(N)ccc(c34)C2=O)c2cccnc12,-9.4,13.6,-10.7,29.0*,18.0,22.6*
c1ccc(-c2ncc(-c3ccn[nH]3)s2)cc1,-15.7,28.7*,-9.0,-5.3,10.5,-0.5
COc1ccc(CNC(=O)COC(=O)CN2C(=O)C3CC=CCC3C2=O)cc1 (stereo not drawn),-4.7,2.2,26.5*,3.2,-24.0,0.1
O=C(NCc1ccccc1)C1CCN(S(=O)(=O)c2ccc(N3CCCC3=O)cc2)CC1,15.7,-5.2,12.0,-1.0,-17.5,5.6
CC(=O)N1CCSc2ccc(S(=O)(=O)Nc3ccc(C)cc3)cc21,10.1,-16.1,-5.1,0.1,2.5,9.5
Cc1ccc(S(=O)(=O)NCC(=O)N(CC2CCCO2)C(C(=O)NC2CCCCC2)C(C)C)cc1 (stereo not drawn),-9.6,-10.7,0.5,-4.8,-3.9,-0.3
COC(=O)c1ccc(CN2CCN(C3CCCC3)C(CCO)C2)cc1 (stereo not drawn),18.4,-3.9,-32.1,-13.7,91.6*,0.5
CCC(CC)C(=O)Nc1ccc(Sc2ccc([N+](=O)[O-])cc2)cc1,-12.3,-8.4,-27.1,-6.7,34.6*,9.8
